# KB-V1 MDR tox: qHTS assay for MDR1-selective chemotherapeutics: Primary screen using the drug-selected MDR subline cells KB-V1. AID 1347076, 2019. Potency, µM (series often up to 46.1 µM), most hits filed as cytotoxic. KB-V1 MDR cells viability, CellTiter-Glo, 72 h. hit rate 3.4% among 400,000; note: nearly all actives have a fitted effect of over 60% in size
#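 Potencies derive from concentration-effect curves fitted to normalized luminescence (CellTiter-Glo) of KB-V1 cells treated for 72 h at 37 degrees C in phenol-red-free DMEM containing 10% FBS.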
# TDP1 cell CPT: qHTS for Inhibitors of human tyrosyl-DNA phosphodiesterase 1 (TDP1): qHTS in cells in presence of CPT | chicken DT40 Tdp1-/-;hTDP1 cells + 20 nM CPT, ATP luminescence, 48 h | AID 686979, 2013 | Potency, µM (top dose mostly 46.2 µM), inactives show top-dose activity change, negative = growth inhibition, usual class: inhibitors | hit rate 12% among 420,000; note: nearly all actives have a fitted effect of over 55% in size
#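 Chicken DT40 Tdp1-/- cells complemented with human TDP1, 400 cells/well, exposed to compounds plus 20 nM camptothecin for at least 48 h at 37 C; viability read as ATP content by CellTiter-Glo luminescence.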
# DT40 TDP1 no CPT: qHTS for Inhibitors of human tyrosyl-DNA phosphodiesterase 1 (TDP1): qHTS in cells in absence of CPT. DT40 Tdp1-/- hTDP1 cells, no CPT, ATP luminescence, 48 h. Potency, µM (series often up to 46.2 µM), for inactives: top-dose activity change, negative = growth inhibition, usual class: inhibitors. hit rate 15% among 420,000; note: nearly all actives have a fitted effect of over 55% in size
#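 No-CPT arm: Tdp1-/-;hTDP1 DT40 cells (400/well) plus compounds, incubated ≥48 hr at 37 °C. Readout CellTiter-Glo luminescence.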
# KB-3-1 tox: qHTS assay for MDR1-selective chemotherapeutics: Primary screen using the parental adenocarcinoma cell KB-3-1 | KB-3-1 viability, CellTiter-Glo ATP luminescence, 72 h | Potency, µM (doses to about 46.1 µM), actives largely listed as cytotoxic | hit rate 1.4% among 400,000; note: nearly all actives have a fitted effect of over 60% in size
#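 KB-3-1 parental drug-naive adenocarcinoma cells in DMEM/10% FBS, incubated 72 h at 37 C with pin-transferred compounds across a concentration series. Viability by CellTiter-Glo luminescence; concentration-response curves fitted after normalization.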
# HT1080 IDH1KD tx: qHTS for induction of synthetic lethality in tumor cells producing 2HG: qHTS for the HT-1080-IDH1KD cell line. hit rate 2% among 360,000. HT-1080 IDH1 knockdown viability, ATP luminescence, 48 h. Potency, µM (titrated, usually from 46.1 µM), inactives show at the top dose activity, negative = toxicity, hits mostly cytotoxic;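 note: 0% = DMSO wells and -100% = cell-free medium wells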
#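 IDH1KD HT-1080 cells, 750/well, RPMI + 5% FBS; compound pinned after 2 h settling; 48 h, 37 °C; CellTiter-Glo luminescence; % activity normalised to DMSO and no-cell wells; curves fitted, classed by r2 and efficacy.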
# HT1080NT lethal: qHTS for induction of synthetic lethality in tumor cells producing 2HG: qHTS for the HT-1080-NT fibrosarcoma cell line | HT-1080-NT fibrosarcoma viability, CellTiter-Glo ATP luminescence, 48 h | hit rate 1.6% among 360,000 | Potency, µM (series often up to 46.1 µM), without a hit: at the highest dose activity, negative = less viability, hits mostly cytotoxic;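 note: NT is the 2HG producing partner of a matched IDH1 knockdown line; 0% = DMSO-treated cells and -100% = media-only wells without cells; nearly all actives have a fitted effect of over 55% in size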
#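 Viability by CellTiter-Glo luminescence after 48 h compound exposure at 37C of HT-1080-NT cells (750/well, RPMI, 5% FBS). % activity scaled between DMSO wells and medium-only wells, then curve-fitted and categorized by curve class.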
# An asterisk follows results filed as active; i = inactive; ? = inconclusive; . = no result shown; [ ] = remark or other dose. This is a sample that favours compounds with a hit; in the whole collection about 19% have one here. Calls come from the whole dose curve; as a rule, active = well fitted curve in the direction sought with a large enough effect; inconclusive = small, poorly fitted or top-dose-only effect, or another doubt; inactive = no such curve, though single readings can be large; an effect the other way counts as inactive or inconclusive. Unless noted, % is set by controls: 0 for no effect and ±100 for the full control effect; potency is the fitted concentration of half-maximal effect.
SMILES,KB-V1 MDR tox,TDP1 cell CPT,DT40 TDP1 no CPT,KB-3-1 tox,HT1080 IDH1KD tx,HT1080NT lethal
ClCCOCCCl,i,-11%,?,i,10%,-6%
Cc1ccc2c(c1)C=CC(C#N)N2C(=O)Oc1ccccc1 (stereo not given),i,18µM*,16µM*,i,0%,2%
O=c1c([N+](=O)[O-])cn(O)cc1[N+](=O)[O-],i,-17%,1%,i,18%,5%
COCCCn1c(N)c(C(=O)NCCC(C)C)c2nc3ccccc3nc21,23µM*,?,?,?,?,-22%
COc1ccc(C2SCC(=O)Nc3c2c(C)nn3-c2ccccc2)cc1 (stereo not given),i,-24%,?,i,1%,8%
COc1ccc(CC2(CCc3ccncc3)C(=O)NC(=O)NC2=O)cc1OC,i,-18%,-18%,i,-4%,-3%
NCC(=O)c1ccc2ccccc2c1,i,-6%,-15%,i,.,.
CC(C)C(=O)Nc1ccc(S(=O)(=O)N2CC3CC(C2)c2cccc(=O)n2C3)cc1 (stereo not given),i,-5%,-17%,i,3%,3%
O=c1c2ccccc2nc(/C=C/c2ccccc2O)n1-c1ccc(Br)cc1,.,?,16µM*,.,.,.
CCn1ccnc1CN1CCCC(C(=O)c2ccc(SC)cc2)C1 (stereo not given),?,?,18µM*,i,-20%,-5%
COc1cccc(C2CCN(CC(=O)Nc3cc(Cl)ccc3OC)CC2O)c1 (stereo not given),i,-1%,-27%,i,-9%,-14%
Cc1cc2ccccc2n1CCNC(=O)COc1ccccc1,i,?,?,i,-2%,-7%
O=C(Cn1c(=O)nc(-c2ccccc2)c2cc(Cl)ccc21)NCc1ccccc1,.,7.3µM*,16µM*,.,.,.
CCOC(=O)c1c(-n2c(C)cc(C=C3C(=O)NC(=S)NC3=O)c2C)sc2c1CCCC2,i,23µM*,18µM*,?,?,?
CCOC(=O)c1c(C)n(Cc2ccccc2)c2ccc(OCC(O)CNC(C)(C)C)cc12 (stereo not given),i,?,18µM*,i,16µM*,?
COc1ccc(C/C(=N\OC(C)=O)c2ccc(OC)cc2)cc1,i,-4%,?,i,-13%,-6%
COc1ccc(CNC(=O)c2cnn3c(C)c(Cc4ccc(F)cc4)c(C)nc23)cc1,i,16µM*,15µM*,i,.,.
CCOc1ccc(N2CC(c3nc4ccccc4n3CCC3CCCCC3)CC2=O)cc1 (stereo not given),i,7.3µM*,5.2µM*,i,.,.
NC(Cc1ccc(Cl)cc1)c1csc(Nc2ccccn2)n1 (stereo not given),i,15µM*,13µM*,i,?,23µM*
CN1[C@H]2CC[C@@H]1C(C(=O)N1CCOCC1)=C(O)C2,i,4%,-5%,i,16%,15%
C[C@H](CCC(=O)O)[C@H]1CC[C@H]2[C@H]3C(CC[C@]12C)[C@@]1(C)CC[C@@H](O)C[C@H]1C[C@H]3O (stereo not given in full),.,-8%,-4%,.,.,.
O=C(OCCN1CCCCC1)C(O)(c1ccccc1)c1ccccc1,.,7%,-1%,.,.,.
O=C1NC(=O)C2(Cc3ccccc3N3CCCC32)C(=O)N1Cc1ccccc1 (stereo not given),i,?,23µM*,i,-7%,0%
COC(=O)C1=C(c2ccc(C(C)=O)cc2)C[C@@H]2CC[C@H]1N2C(=O)NCc1ccc2c(c1)OCO2,i,-30%,?,i,-3%,1%
C[C@@H]([C@H](O)c1ccccc1)N(C)C,.,2%,-10%,.,.,.
SMILES,KB-V1 MDR tox,TDP1 cell CPT,DT40 TDP1 no CPT,KB-3-1 tox,HT1080 IDH1KD tx,HT1080NT lethal
C[C@@H]1CN([C@@H](C)CO)C(=O)c2cccc(NC(=O)c3ccncc3)c2O[C@@H]1CN(C)Cc1ccc(-c2ccccc2)cc1,?,?,?,i,-3%,-1%
C=C1[C@@H](C)[C@H]2[C@H](Cc3ccccc3)NC(=O)[C@]23[C@H](OC(C)=O)/C=C/[C@](C)(O)C(=O)[C@@H](C)C/C=C/[C@H]3[C@@H]1O,.,0.18µM*,0.14µM*,.,.,.
CC12CCC3C(CC=C4CC(O)CCC43C)C1C/C(=C\c1ccccc1F)C2=O (stereo not given),i,?,23µM*,i,?,?
O=C1/C(=C/c2ccc(N(CCCl)CCCl)cc2)Cc2ccccc21,i,4.5µM*,7.9µM*,i,.,.
O=C(NC(c1cccnc1)C(F)(F)F)c1cnn(-c2nccc(-c3cccs3)n2)c1C1CC1 (stereo not given),.,?,21µM*,.,.,.
CC[C@@H](O)C[C@H]1CCC[C@@]2(C[C@@H]3OC(=O)/C=C/[C@@](C)(O)[C@@H](O)[C@H](C)[C@@H](O)[C@H](OC4CCC(N(C)C)C(C)O4)[C@@H](O)[C@](C)(O)CCCCC/C=C/[C@@H]4CC(C)(C)O[C@@]4(O)C[C@H](O2)[C@H]3C)O1 (stereo not given in full),0.073µM*,0.016µM*,0.15µM*,0.16µM*,?,-9%
C[C@]12CC[C@H](O)CC1=CCC1C2CC[C@]2(C)C(=O)[C@H](Br)CC12 (stereo not given in full),?,?,?,i,-12%,4%
C[C@@H]1CN([C@H](C)CO)C(=O)c2c(c3ccccc3n2C)-c2ccccc2CO[C@H]1CN(C)C(=O)c1cc(Cl)cc(Cl)c1,i,-24%,?,i,-3%,-2%
COC1=CC(=O)OC(CCc2ccc3c(c2)OCO3)C1 (stereo not given),?,4%,-6%,i,0%,-3%
COC(=O)C1=C(c2cccc(OCc3ccccc3)c2)C[C@@H]2CC[C@H]1N2C(=O)NCCCOC(C)C,?,21µM*,18µM*,i,-4%,-7%
C[C@@H]1COc2cccc(N3CCN(C)CC3)c2S(=O)(=O)N1,i,-3%,-1%,i,9%,20%
NCCc1c[nH]c2ccccc12,i,?,-28%,i,-2%,1%
COc1ccc(CNCCc2ccc3c(c2)OCO3)cc1Br,i,?,21µM*,i,-6%,-7%

# Assay outcomes deposited in PubChem by National Center for Advancing Translational Sciences (NCATS).
